Results on 33 compounds are retold here after PubChem BioAssay (EPA / NIEHS).

Inconclusive results are not listed. Calls of active or inactive are those of the source. Rule for the calls: active = hit-call score of the fitted dose curve at least 0.9, where 1 is the maximum; inconclusive = response in the unintended direction; inactive = score below 0.9.

The nature of this experiment: ACEA_ER_AUC_viability: ACEA Biosciences xCELLigence Real-Time Cell Analysis on Estrogen Receptor Agonism for Viability (AID 2283782).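 Note: hit means loss of impedance signal meaning reduced cell growth or viability.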 In outline: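 Continuous-exposure impedance cell analysis uses T-47D cells in charcoal-stripped serum, eight 1:4 dilutions topping at 100 uM final, biological duplicate. Area under the growth curve at 80 h is fitted against DMSO baseline.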
With `CCCCCC=CCC(=O)OC`, the outcome was inactive.

`CC(CN1c2ccccc2Sc2ccccc21)N(C)C` (stereo not drawn): the AC50 (in general, the concentration at which the activity in the assay is half-maximal) was 17.2 µM (active).

Turning to `CC(C)(C)C(=O)c1ccccc1`, the compound was classed as inactive.

For the compound `CC(=O)[O][Al][O]C(C)=O`, the concentration at half-maximal activity (AC50) was 9.92 µM (active).

For `Cc1cccc(C)c1C`, the AC50 was 26.4 µM (active).

Turning to `CC(=O)OCc1ccc2c(c1)OCO2`, the compound was classed as inactive.

As to `CC(C)c1ccc(C(C)C)cc1`, the call was inactive.

Take `OCCOCCOCCOCCO`: the outcome was inactive.

For the compound `NCCOCCO`, the result was inactive.

Take `CC1CCC(C(C)(C)O)CC1` (stereo not drawn): the call was inactive.

On to `CC(C)=CCCC(C)CC=O` (stereo not drawn), for which the compound was called inactive.

In the case of `[Ca+2]`, the compound was classed as inactive.

As for `CC1(C)[C@@H]2CC[C@@]1(C)[C@H](O)C2`, the compound was called inactive.

Turning to `CC(C)[C@@H]1CC[C@@H](C)CC1=O`, the compound was classed as inactive.

On to `CCCCC(CC)COCCC#N` (stereo not drawn), for which the call was inactive.

Regarding `O=S(=O)(O)NC1CCCCC1`, the AC50 was 50 µM (active).

For the compound `CN(C)C(=N)N=C(N)N`, the compound was called inactive.

For the compound `CCN(CC)c1ccc2c(-c3ccccc3C(=O)O)c3ccc(=[N+](CC)CC)cc-3oc2c1`, the half-maximal activity concentration (AC50) was 29.1 µM (active).

`CCCCCCOC(=O)CC`: the AC50 was 23.9 µM (active).

`CCCCCCCCC=O`: the result was inactive.

For the compound `CCC(=O)OCc1ccccc1`, the compound was called inactive.

For the compound `CCO[Si](CCCS)(OCC)OCC`, the result was inactive.

With `C=CC(=O)NCOCC(C)C`, the outcome was inactive.

Take `c1ccc2sc(SN(C3CCCCC3)C3CCCCC3)nc2c1`: the AC50 is 81.8 µM (active).

Consider `CC(C)c1cccc(O)c1`, for which the call was inactive.

On to `CC(C)(COC(=O)c1ccccc1)COC(=O)c1ccccc1`, for which the AC50 is 72.8 µM (active).

For `O=[N+]([O-])c1cc(C(F)(F)F)ccc1Cl`, the AC50 was 49.8 µM (active).

Turning to `CCC(O)CO` (stereo not drawn), the AC50 is 26 µM (active).

For `O=C(O)Cc1cccc2ccccc12`, the compound was classed as inactive.

For the compound `CC1(C)[C@H]2CC[C@]1(C)[C@H](O)C2`, the result was inactive.

For `C=CC(C)(O)CCC=C(C)CCC=C(C)C` (stereo not drawn), the AC50 was 67.1 µM (active).

`CC(C)(N)CO`: the result was inactive.

As for `CCCc1ccccc1O`, the AC50 was 64.2 µM (active).
